For 25 molecules, mean cell size and cell count results are on record in the supplement of paper PMC4709259.

Assay [1] has as its system Jurkat. The assay is described as follows: mean cell size (FSC-A) relative to DMSO control (fraction of control); higher = larger cells. The note with it: 48 h. The gist of the method:
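Jurkat cells seeded at 600 cells/µl were incubated 1 h, then exposed for 48h to the Enzo Screen-Well FDA Approved Drug Library v2.0 at 25µM in 0.9% (v/v) final DMSO. Drugs that cut counts below 20% of controls were diluted 10-fold and retested, down to 25nM. Cell count and mean cell size (forward scatter area) were read on an Accuri C6 flow cytometer, relative to solvent-only controls. Plates held 6-12 controls; values are means of 3 biological replicates.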

Assay [2] concerns Jurkat. The assay is described as follows: cell count relative to DMSO control (fraction of control); higher = more cells (less growth inhibition). The following applies: 48 h.

SMILES strings stand for the structures. Where a name gives a salt, the structure may show the parent alone. ± gives the standard deviation.

`CC[C@@H](CO)NC(=O)[C@@H]1C=C2c3cccc4[nH]cc(c34)C[C@H]2N(C)C1` [Methylergonovine Maleate] (concentration: 25 µM) returned a mean cell size in the assay on Jurkat [1] of 1.01 ± 0.016. Besides, the cell count in the assay on Jurkat [2] was 0.865 ± 0.15.
As to `CN(C)[C@@H]1C(=O)C(C(N)=O)=C(O)[C@@]2(O)C(=O)C3=C(O)c4c(O)cccc4[C@@](C)(O)[C@H]3[C@H](O)[C@@H]12` [Oxytetracycline·HCl] (concentration: 25 µM), the mean cell size in the assay with Jurkat [1] was 0.894 ± 0.014. Further, the cell count with Jurkat [2] turned out to be 0.884 ± 0.1.
Molecule `CC(=O)O[C@H]1C[C@@H]2CC[C@@H]3[C@H](CC[C@@]4(C)[C@H]3C[C@H]([N+]3(C)CCCCC3)[C@@H]4OC(C)=O)[C@@]2(C)C[C@@H]1[N+]1(C)CCCCC1` [Pancuronium·2Br] (concentration: 25 µM) gave a mean cell size with Jurkat [1] of 0.963 ± 0.015. In addition, the cell count in the assay with Jurkat [2] was 1.12 ± 0.09.
The molecule `C[C@]12CC[C@@H]3c4ccc(OC(=O)N(CCCl)CCCl)cc4CC[C@H]3[C@@H]1CC[C@@H]2OP(=O)(O)O` [Estramustine Phosphate·Na] (concentration: 25 µM) displayed a mean cell size in the assay with Jurkat [1] of 0.958 ± 0.045. Also, the cell count in the assay on Jurkat [2] stood at 0.781 ± 0.051.
Turning to `C#CCN(C)[C@H](C)Cc1ccccc1` [Selegiline·HCl] (concentration: 25 µM), the mean cell size with Jurkat [1] is 0.9392 ± 0.0074. Moreover, the cell count in the assay with Jurkat [2] was 0.711 ± 0.098.
`CCCC(C)(COC(N)=O)COC(N)=O` [Meprobamate (Schedule Iv)] (concentration: 25 µM): in the assay with Jurkat [1], the mean cell size worked out at 1.08 ± 0.036. The same molecule displayed a cell count with Jurkat [2] of 0.941 ± 0.069.
The corresponding values for `CC(C)N(CCC(C(N)=O)(c1ccccc1)c1ccccn1)C(C)C` (stereo not given) [Disopyramide] (concentration: 25 µM) are 0.985 ± 0.041 and 0.733 ± 0.14.
On to `Oc1ccc2c3c1O[C@H]1[C@@H](O)CC[C@@]4(O)[C@@H](C2)N(CC2CCC2)CC[C@]314` [Nalbuphine·HCl Dihydrate] (concentration: 25 µM), for which the mean cell size in the assay on Jurkat [1] is 0.955 ± 0.048. Besides, the cell count in the assay on Jurkat [2] turned out to be 0.995 ± 0.17.
On the same counts, the results for `CC(NC(C)(C)C)C(=O)c1cccc(Cl)c1` (stereo not given) [Bupropion] (concentration: 25 µM) are 0.935 ± 0.011 and 0.696 ± 0.15.
With `CC(C)C[C@H]1C(=O)N2CCC[C@H]2[C@]2(O)O[C@](NC(=O)[C@@H]3C=C4c5cccc6[nH]c(Br)c(c56)C[C@H]4N(C)C3)(C(C)C)C(=O)N12` [Bromocriptine Mesylate] (concentration: 25 µM), the mean cell size in the assay with Jurkat [1] was 0.939 ± 0.031. The molecule also had a cell count in the assay on Jurkat [2] of 0.288 ± 0.21.
`CCCCCCC(=O)O[C@H]1CC[C@H]2[C@@H]3CCC4=CC(=O)CC[C@]4(C)[C@H]3CC[C@]12C` [Testosterone Enanthate] (concentration: 25 µM) yielded a mean cell size in the assay with Jurkat [1] of 0.954 ± 0.047. In addition, the cell count with Jurkat [2] was 0.703 ± 0.12.
`NCCCNCCSP(=O)(O)O` [Amifostine] (concentration: 25 µM) gave a mean cell size with Jurkat [1] of 0.95 ± 0.036. Besides, in the assay with Jurkat [2], the cell count turned out to be 0.8 ± 0.12.
On the same counts, the results for `NCC(CC(=O)O)c1ccc(Cl)cc1` (stereo not given) [Baclofen] (concentration: 25 µM) are 0.985 ± 0.044 and 0.555 ± 0.08.
`COc1ccc2c(c1)[C@]13CCCC[C@@H]1[C@H](C2)N(C)CC3` [Dextromethorphan] (concentration: 25 µM) gave a mean cell size with Jurkat [1] of 0.936 ± 0.022. The cell count in the assay on Jurkat [2] is 0.841 ± 0.024.
As for `O=c1[nH]c2ccccc2n1C1CCN(CCCC(c2ccc(F)cc2)c2ccc(F)cc2)CC1` [Pimozide] (concentration: 2.5 µM), the mean cell size in the assay with Jurkat [1] turned out to be 1.08 ± 0.033. The cell count in the assay on Jurkat [2] was 0.663 ± 0.14.
With `COc1cc2c(c(OC)c1OC)-c1ccc(OC)c(=O)cc1[C@@H](NC(C)=O)CC2` [Colchicine] (concentration: 25 nM), the mean cell size in the assay with Jurkat [1] was 0.967 ± 0.026. In addition, in the assay on Jurkat [2], the cell count amounted to 0.071 ± 0.007.
The molecule `O=P1(NCCCl)OCCCN1CCCl` (stereo not given) [Ifosfamide] (concentration: 25 µM) returned a mean cell size with Jurkat [1] of 0.938 ± 0.026. The cell count with Jurkat [2] stood at 0.372 ± 0.12.
On the same counts, the results for `Cc1c(N)nc(C(CC(N)=O)NCC(N)C(N)=O)nc1C(=O)NC(C(=O)NC(C)C(O)C(C)C(=O)NC(C(=O)NCCc1nc(-c2nc(C(=O)NCCC[S+](C)C)cs2)cs1)C(C)O)C(O[C@@H]1O[C@@H](CO)[C@@H](O)[C@H](O)[C@@H]1O[C@H]1O[C@H](CO)[C@@H](O)[C@H](OC(N)=O)[C@@H]1O)c1cnc[nH]1` (stereo not given in full) [Bleomycin Sulfate] (concentration: 2.5 µM) are 1.33 ± 0.048 and 0.297 ± 0.043.
On the same counts, the results for `C[N+]1(C)[C@@H]2CC(OC(=O)[C@H](CO)c3ccccc3)C[C@H]1[C@@H]1O[C@@H]12` (stereo partly drawn) [Methscopolamine Bromide ((-)-Scopolamine Methyl Bromide)] (concentration: 25 µM) are 1.05 ± 0.046 and 0.683 ± 0.089.
In the assay on Jurkat [1], `CCOC(=O)CC(SP(=S)(OC)OC)C(=O)OCC` (stereo not given) [Malathion] (concentration: 25 µM) returned a mean cell size of 0.916 ± 0.041. This molecule also showed a cell count with Jurkat [2] of 1.06 ± 0.074.
Regarding `CN(C)[C@@H]1C(=O)C(C(N)=O)=C(O)[C@@]2(O)C(=O)C3=C(O)c4c(O)cccc4[C@@](C)(O)[C@H]3C[C@@H]12` [Tetracycline] (concentration: 25 µM), in the assay with Jurkat [1], the mean cell size came to 0.998 ± 0.064. In the assay on Jurkat [2], the cell count turned out to be 0.556 ± 0.046.
The corresponding values for `CCN(C)C(=O)Oc1cccc([C@H](C)N(C)C)c1` [Rivastigmine Tartrate] (concentration: 25 µM) are 1.01 ± 0.022 and 0.843 ± 0.13.
`C=C1C[C@@H]2[C@H](CC[C@]3(C)C(=O)CC[C@@H]23)[C@@]2(C)C=CC(=O)C=C12` [Exemestane] (concentration: 25 µM): in the assay on Jurkat [1], the mean cell size came to 0.914 ± 0.029. The molecule also registered a cell count with Jurkat [2] of 0.422 ± 0.12.
With `O=C(O[C@H]1C[C@H]2CC[C@@H](C1)[N+]21CCCC1)C(O)(c1ccccc1)c1ccccc1` [Trospium Chloride] (concentration: 25 µM), the mean cell size with Jurkat [1] is 1.07 ± 0.049. Further, the cell count in the assay with Jurkat [2] was determined as 0.982 ± 0.079.
The molecule `CN1[C@@H]2CC[C@H]1C[C@@H](OC(=O)C(CO)c1ccccc1)C2` (stereo not given in full) [Atropine Sulfate Monohydrate] (concentration: 25 µM) gave a mean cell size with Jurkat [1] of 0.974 ± 0.017. The molecule also returned a cell count in the assay with Jurkat [2] of 0.677 ± 0.057.
